Laboratory results published in ChEMBL document CHEMBL3433997, “St. Jude Leishmania screening dataset” (2016).

The compounds below were run against Glucose transporter (Leishmania mexicana) (UniProt O61059) (assay: ST_JUDE_LEISH: Cytotoxicity at 2uM final concentration against transgenic Leishmania Mexicana promastigotes LmGT2 that are glucose transport deficient and complemented with the L. Mexicana glucose transporter 2. Activity is measured by DNA content using SYBR green in vitro).
Format: functional
Compound COc1ccc2nccc(NC(=O)C3CCC(NCc4ccc5c(c4)NC(=O)CS5)CC3)c2c1 (stereo not given) has an inhibition of 0.5%.
O=C(Nc1ccc(CC(=O)N2CCc3cc(Cl)c(N4CCN(C/C=C/c5ccccc5)CC4)cc32)cc1)Nc1cccc([N+](=O)[O-])c1 was tested, and the inhibition was 1.93%.
CC(Oc1cc(-n2cnc3ccc(NC(=O)CCN4CCCCC4)cc32)sc1C(N)=O)c1ccccc1Cl (stereo not given) gave an inhibition of 6.83%.
For COc1ccc2c(=NN=Cc3ccccc3F)cc(C)[nH]c2c1, the inhibition was 0.39%.
FC(F)(F)c1ccc2[nH]c(-c3ccc(-c4ccc(CNCCN5CCNCC5)cc4)cc3)nc2c1 showed an inhibition of -1.25%.
COc1ccc(N2CCN(CCCCNCc3ccc(NC(=O)c4cc(Cl)cc(Cl)c4)cc3)CC2)c(OC)c1 was tested, and the inhibition was 1.31%.
CN1CCC(NCc2ccc(-c3cccc(S(=O)(=O)NCCc4ccccn4)c3)cc2)CC1 gave an inhibition of 1.83%.
COc1ccc2nccc([C@@H](O)CNCCCN(C)CCOc3cc(F)cc(F)c3)c2c1 was tested, and the inhibition was 6.99%.
Work on CCN(CCN(C)C)Cc1ccc(-c2ccc(NS(=O)(=O)c3cccc4cccnc34)cc2)cc1 yielded an inhibition of 6.11%.
With O=C1CCCN1CCCNCc1ccc(-c2ccc(-c3nc4cc(C(F)(F)F)ccc4[nH]3)cc2)cc1 the inhibition was 2.6%.
For COc1ccc2nc3cc(Cl)ccc3c(NCCN3CCN(C)CC3)c2c1, the inhibition was 3.79%.
Cc1ncccc1-c1cccc2c(NC(=O)Nc3ccc4nccc(N5CCN(C)CC5)c4c3)cccc12 showed an inhibition of 1.71%.
Compound CC1CN(c2cnn(C/C=C/c3ccc(NC(=O)c4ccc([N+](=O)[O-])cc4)cc3)c(=O)c2Cl)CC(C)N1 (stereo not given) has an inhibition of 0.18%.
O=C(NC1CCN(CCN2CCc3ccccc3CC2)CC1)c1ccc(-c2ccc(C(F)(F)F)cc2)cc1 was tested, and the inhibition was 4.56%.
For O=C(Nc1ccc(-c2cccc(-c3nc4ccccc4[nH]3)c2)cc1)c1cnn2cccnc12, the inhibition was -0.16%.
For COc1ccc2c(c1)C(C)(CCCN(C)C)C(=O)N2C (stereo not given), the inhibition was 2.15%.
Compound CCNC(=O)N1CCc2ccc(Oc3nc(NCc4ccccc4OC)ncc3C)cc2CC1 has an inhibition of 2.64%.
With FC(F)(F)c1ccc2[nH]ccc(=NN=Cc3ccccc3)c2c1 the inhibition was 0.98%.
COc1cc(Cc2cnc3nc(N)nc(N)c3c2C)cc(OC)c1OC was tested, and the inhibition was 1.69%.
For Oc1c(C(Nc2nc3ccccc3s2)c2ccccc2)ccc2cccnc12 (stereo not given), the inhibition was -1.54%.
Compound Nc1nc(N)c2c(CCc3ccc(Cl)c(Cl)c3)cccc2n1 has an inhibition of 8.14%.
For Cc1cc(N[C@@H](Cc2ccccc2)C(=O)Nc2ccccc2)nc(NCCN2CCCC2)n1, the inhibition was -2.29%.
Compound COc1cc(-c2nc(C(C)(C)CN)[nH]c2-c2ccncc2)ccc1Br has an inhibition of 4.8%.
For COc1ccccc1N1CCN(C(C(=O)NCc2ccc3c(c2)OCO3)c2ccc3c(c2)OCCCO3)CC1 (stereo not given), the inhibition was 3.62%.
CCc1n[nH]c(C(=O)NC2CCN(CC3(c4ccc(OC)cc4)CCCCC3)CC2)c1C gave an inhibition of 1.81%.
O=C(NCc1ccc(C(=O)NC2CCCCC2)cc1)c1ccc(O)c(-c2ccc(Cl)c(Cl)c2)c1 showed an inhibition of 1.41%.
Compound CN1CCN(c2ccc(CNc3ccc4ncc(-c5cccc(OC(F)(F)F)c5)n4n3)cc2)CC1 has an inhibition of -2.5%.
COc1ccc2cc(C(=O)Nc3ccc4c(c3)CCN(C3CCC3)CC4)ccc2c1 gave an inhibition of 3.8%.
CCCCCCCC/C=C\CCCCCCCC(=O)NCc1ccc(O)c(OC)c1 gave an inhibition of 5.67%.
O=C(Nc1cc(F)cc(F)c1)N1CCOC(CCN2CCC(c3ccccc3)CC2)(c2ccc(Cl)c(Cl)c2)C1 (stereo not given) was tested, and the inhibition was 2.87%.
With COc1ccc2nccc([C@@H](O)CN3CCC(NC(=O)c4cc5c(F)cc(F)cc5[nH]4)CC3)c2n1 the inhibition was 85.4%.
In the case of N#Cc1ccc(CN2CCCN(Cc3cccc(NC(=O)c4ccc(-c5ccccc5)cc4)c3)CC2)cc1, the inhibition is reported as 4.12%.
Work on CC(C)COc1ccc(Cl)cc1Cc1ccc(-c2nc3ccc(Cl)cc3[nH]2)o1 yielded an inhibition of 1.16%.
In the case of OCC(c1ccccc1)n1c(COc2ccc(Cl)cc2)nc2c(OCCCN3CCCCC3)cccc21 (stereo not given), the inhibition is reported as 6.47%.
Clc1ccc2c(NN=Cc3cccs3)ccnc2c1 gave an inhibition of 2.8%.
CC(C)CNCc1cccc(-c2cccc(CNCCCN3CCN(C)CC3)c2)c1 gave an inhibition of 4.44%.
With CCCCCC(C)C(C)c1cc(O)c2c(c1)OC(C)(C)CC2c1cc[n+]([O-])cc1 (stereo not given) the inhibition was 4.64%.
Work on CN1CCN(c2ccnc3ccc(NC(=O)Nc4cccc5c(-c6ccncc6)cccc45)cc23)CC1 yielded an inhibition of 0.32%.
For COc1ccc(N2CCN(CCCCNC(=O)c3ccc(NC(=O)c4cc(C(F)(F)F)cc(C(F)(F)F)c4)cc3)CC2)c(OC)c1, the inhibition was 1.33%.
O=C(c1ccc(-c2ccc(-c3nc4cc(C(F)(F)F)ccc4[nH]3)s2)cc1)N1CCN(CCc2ccccc2)CC1 showed an inhibition of 4.62%.
